Screening results as filed in PubChem BioAssay.
Shown are actives, neighbours in structure and some others; about 2.6% of the full set was active somewhere.
Platelet DG rel = modulates dense granule release in human platelets | human platelet-rich plasma, SFLLRN dense granule ATP release, luminescence | inhibition, %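 (compounds screened at 7.5 µM in platelet-rich plasma)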 | hit rate 0.22% among 300,000;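 active = mean replicate score, as percent of positive control, at or above 50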
ABHD5 PLIN5 PPI = ABHD5-PLIN5 protein interaction inhibition; inhibition, % at 4 µM; Q00G26+Q8WTS1; Split G. princeps luciferase complementation, luminescence, 4 h; hit rate 0.78% among 360,000;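 active = inhibition above the mean inhibition across every tested compound plus 3 SD, cut at about 22% in these data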
Target sequence (Q00G26 whole entry, looked up): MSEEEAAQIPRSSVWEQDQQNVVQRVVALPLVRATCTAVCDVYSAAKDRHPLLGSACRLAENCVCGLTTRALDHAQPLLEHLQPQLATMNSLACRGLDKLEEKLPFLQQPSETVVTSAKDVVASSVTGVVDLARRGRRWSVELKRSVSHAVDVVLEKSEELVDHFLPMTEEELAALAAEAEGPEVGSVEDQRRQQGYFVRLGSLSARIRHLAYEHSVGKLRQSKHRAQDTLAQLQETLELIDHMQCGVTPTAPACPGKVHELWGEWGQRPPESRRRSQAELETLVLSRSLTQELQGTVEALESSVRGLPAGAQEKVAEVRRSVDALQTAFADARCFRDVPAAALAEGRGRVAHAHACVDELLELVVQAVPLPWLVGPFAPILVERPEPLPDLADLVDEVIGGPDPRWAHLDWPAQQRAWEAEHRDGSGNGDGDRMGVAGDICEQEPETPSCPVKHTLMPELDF
Target sequence (Q8WTS1 whole entry, looked up): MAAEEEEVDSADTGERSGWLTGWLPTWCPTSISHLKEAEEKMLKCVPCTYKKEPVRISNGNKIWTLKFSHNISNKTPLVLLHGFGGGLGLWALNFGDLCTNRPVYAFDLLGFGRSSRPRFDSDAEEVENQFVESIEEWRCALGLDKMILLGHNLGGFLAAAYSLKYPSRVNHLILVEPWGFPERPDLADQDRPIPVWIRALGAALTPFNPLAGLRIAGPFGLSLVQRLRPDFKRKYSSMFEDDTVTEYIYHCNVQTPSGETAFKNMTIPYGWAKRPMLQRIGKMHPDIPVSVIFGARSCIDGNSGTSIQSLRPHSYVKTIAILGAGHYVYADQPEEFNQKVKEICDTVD
Exocytosis inh = lytic granule exocytosis inhibition. TALL-104 LAMP-1 surface exposure, flow cytometry; cells stimulated with thapsigargin and PMA. inhibition, % at 10 µM. hit rate 0.66% among 360,000. AID 651702;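 active = inhibition above about 55%, limit read from the data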
Rce1 inh = yeast Ras-converting enzyme inhibition; Q03530; yeast membranes, quenched prenylated peptide cleavage fluorescence; calls only; hit rate 0.27% among 290,000; AID 2563;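 active = fall in fluorescence gain of 50% or more versus controls, with final raw signal at or below 3038400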
PfM18AAP inh = blocks P. falciparum M18 aspartyl aminopeptidase | inhibition, % at 7.35 µM | recombinant PfM18AAP, H-Glu-NHMec fluorogenic cleavage | AID 1822 | hit rate 1.2% among 290,000;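 active = inhibition above the campaign mean inhibition over all tested compounds plus 3 SD, cut at about 28% in these data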
Exocytosis CP01 = lytic granule exocytosis inhibition. shares compounds with Exocytosis inh. TALL-104 cells, LAMP-1 externalization, flow cytometry; stimulated with PMA plus thapsigargin. hit rate 11% among 1,500. inhibition, % at 10 µM; in the data active = inhibition above about 60%
A number is an active result; n = inactive; x = not tested or not shown; ! = not confirmed by another sample.

SMILES	Platelet DG rel	ABHD5 PLIN5 PPI	Exocytosis inh	Rce1 inh	PfM18AAP inh	Exocytosis CP01
CN1CCc2cccc3c2[C@H]1Cc1ccc(O)c(O)c1-3	n	n	83.6	n	34.5	n
CCOC(=O)C1(CCOc2ccccc2)CCN(Cc2cc(OC)c(O)c(OC)c2)CC1	n	n	76.6	n	n	n
CCN1CCN(Cc2ccc(NC(=O)c3cc(NC(=O)C(=O)c4c[nH]c5ccccc45)cc(OC)c3)cc2C(F)(F)F)CC1	n	22!	56!	n	x	86
CCCCN(C)Cc1c(C)[nH]c2ccccc2c1=O	n	n	71	n	n	n
CCN(CC(=O)Nc1ccc(NC(C)=O)cc1)C(=O)CCN1C(=O)C2CC=CCC2C1=O (stereo not given)	x	n	n	x	x	x
CCc1ccccc1NC(=O)CN(c1ccc(OC)cc1OC)S(=O)(=O)c1ccccc1	n	n	70	n	n	n
CC(C)(C)c1ccc(C(=O)Nn2cnnc2)cc1	n	n	n	n	n	x
O=C(NCc1ccccc1Cl)c1cc(C(=O)C2CC2)c[nH]1	n	n	61	n	n	n
CC(C)C(=O)N1CCC2(CC1)Oc1ccc(Cl)cc1C(=O)C21CC(c2cccnc2)=NO1 (stereo not given)	n	n	n	n	x	x
CCOc1ccc(N(CC(=O)NCCc2ccc(C)cc2)S(=O)(=O)c2c(C)noc2C)cc1	n	n	79	n	n	n
CNC(=O)Cc1csc2ccc(C)cc12	n	n	n	n	n	x
COc1ccc(CCNc2nc(N3CCCCC3)nc(N3CCCCC3)n2)cc1OC	n	n	n	n	n	x
CC(=O)c1cc(F)c(N2CCOCC2)cc1C	n	n	n	n	n	x
CN(c1ccccc1)S(=O)(=O)c1cccc(C(=O)NCCc2c[nH]c3ccccc23)c1	n	n	66	n	x	86
CSc1cccc(NC(=S)N(CCCN2CCCC2)Cc2cccn2Cc2ccc(Cl)cc2)c1	n	n	92.6	n	n	62.9
N#Cc1c(NC(=O)c2ccc(Br)o2)n(-c2ccccc2)c2nc3ccccc3nc12	n	n	72.3	n	n	96.5
COc1ccccc1NC(=O)CNC(c1ccccc1)c1ccccc1	n	n	76.6	x	n	n
CCN(CC)CCOC(=O)c1ccc(N/C=C(/C#N)c2nc(-c3ccc(OC)cc3)cs2)cc1	n	n	64	n	n	66
COc1ccc(CCN(C)C(=O)CSc2ncnc3sccc23)cc1OC	n	n	77	n	n	n
CNC(=O)c1nc(C)c(C2(C)CC(c3cccc([N+](=O)[O-])c3)=NO2)s1 (stereo not given)	n	n	n	n	x	x
CN(Cc1cccs1)c1nc(-c2cccnc2)nc2ccccc12	n	n	84.5	n	n	n
CC12CCC(C(=O)Nc3ccccc3-n3cccc3)(CC1=O)C2(C)C (stereo not given)	n	n	n	n	n	x
Oc1c(I)cc(I)c2cccnc12	n	n	74	n	n	n
O=C1CC2(CCCCCC2)Oc2ccccc21	n	n	62.6	n	x	n
COc1ccccc1CNc1nc(NCc2ccc(C(C)C)cc2)c2sccc2n1	x	n	62	x	x	85
SMILES	Platelet DG rel	ABHD5 PLIN5 PPI	Exocytosis inh	Rce1 inh	PfM18AAP inh	Exocytosis CP01
CCN(CC1CCCN(CCc2cccc(F)c2)C1)C(=O)c1ccoc1C (stereo not given)	x	n	n	x	x	x
CC1Nc2ncnc(N3CCOCC3)c2N(Cc2ccc(Cl)cc2)C1=O (stereo not given)	n	n	n	n	x	x
CC(=O)Nc1cccc(Oc2ncnc3scc(-c4ccccc4)c23)c1	n	n	n	n	n	x
COc1ccc(C(=O)C2CCCN(Cc3cccn3-c3ccc(Cl)cn3)C2)c(OC)c1 (stereo not given)	n	n	68.5	n	n	n
OCCC1CN(CCCc2ccccc2)CCN1CCc1ccccc1 (stereo not given)	n	n	61	n	n	n
COc1ccccc1C(=O)NCC1(c2ccccc2)CCCC1	n	n	80	n	n	n
COc1ccc(S(=O)(=O)N(C)C)cc1NC(=O)CCCSc1ccccc1	n	n	94.6	n	n	n
COC(=O)c1c(NC(=O)CSc2nnc(CNc3ccc(Cl)cc3)o2)sc(C)c1C	n	n	92	n	n	n
COc1cc(/C=C2\SC(=Nc3ccccc3)N(CCc3c[nH]c4ccccc34)C2=O)ccc1OC(C)C(=O)O (stereo not given)	n	n	n	n	n	x
COCc1cc(C)nc2sc(C(=O)Nc3ccc(C(=O)OC)cc3)c(N)c12	n	n	85	n	n	n
Cc1ccc2nc(-c3ccc(NC(=S)NC4CC(C)(C)NC(C)(C)C4)cc3)sc2c1	n	n	88	n	n	98
O=C(COC(=O)/C=C/c1cccc([N+](=O)[O-])c1)NCc1ccc2c(c1)OCO2	n	n	n	n	n	x
O=S(=O)(Nc1nccs1)c1ccc(NCc2cc(Br)cc(Br)c2O)cc1	n	n	n	n	n	x
Cc1ccc(-c2nc(SC(C)C(=O)N3CCCC3)n[nH]2)cc1 (stereo not given)	n	n	n	n	x	x
COc1ccc(S(=O)(=O)c2c(O)cc(C)c(NS(=O)(=O)c3ccccc3)c2C)cc1	n	n	70	n	n	n
COc1ccccc1N1CCN(Cc2cc3c(cc2O)OCO3)CC1	n	n	n	n	n	x
Cc1nc(C)n(CC(=O)c2ccc(Cl)cc2Cl)n1	n	n	n	n	n	x
Cn1c(=O)c2c(ncn2CC(=O)N2CCN(S(=O)(=O)c3ccc(F)cc3)CC2)n(C)c1=O	x	n	n	x	x	x
CCOCCCNC(=S)N1CCN(c2nc(-c3ccccc3)cs2)CC1	n	n	n	n	n	x
COc1ccc(S(=O)(=O)N2CCN(C(=O)CCSc3ccccc3)CC2)cc1	x	n	102	x	x	n
Cc1ccc(C(=O)Nc2ccc3nc(C)sc3c2)s1	n	n	n	n	n	x
COc1ccccc1/C=C\C=N\n1c(-c2ccc(Cl)cc2)n[nH]c1=S	n	n	n	n	n	x
CC1CCN(c2cc(N3CCOCC3)c([N+](=O)[O-])cc2F)CC1	n	n	n	n	n	x
Cc1c(NS(=O)(=O)c2ccc(N3CCN(C)CC3)c([N+](=O)[O-])c2)c(=O)n(-c2ccccc2)n1C	n	n	n	n	n	x
CC1Nc2ncnc(N3CCc4ccccc4C3)c2N(Cc2ccc(Cl)cc2)C1=O (stereo not given)	n	n	n	n	x	x
SMILES	Platelet DG rel	ABHD5 PLIN5 PPI	Exocytosis inh	Rce1 inh	PfM18AAP inh	Exocytosis CP01
CCc1ccc(OCC(=O)N2CC(C(=O)OC)Oc3ccccc32)cc1 (stereo not given)	n	n	n	n	n	x
NC(=O)CN(Cc1ccccc1)S(=O)(=O)c1ccc2c(c1)OCCO2	n	n	n	n	n	x
COc1ccc(CCNCC(O)COc2ccc(OC)cc2C(C)(C)C)cc1 (stereo not given)	n	n	60.7	n	n	n
COc1ccccc1CC(=O)Nc1ccc2c(c1)C(=O)NC2=O	n	n	n	x	n	x
NC(=O)CC(NC(=O)Cc1cccc2ccccc12)c1ccc(NC2CCCCC2)c([N+](=O)[O-])c1 (stereo not given)	n	n	n	n	x	x
Cc1ccc(C)c(N(CC(=O)NC2CCCC2)C(=O)CCC(=O)Nc2nccs2)c1	n	n	78.1	x	n	n
O=S(=O)(c1ccc2c(c1)OCCO2)N1CCNCC1	n	n	n	n	n	x
